Among all 71,000 compounds or so, about 65 (0.09%) were called active. For the sample, actives were picked, then their nearest neighbours and some compounds at random. Values without a mark were called inactive. The call rests on the fitted dose curve; in most records, active means well fitted curve in the direction sought with a large enough effect; inconclusive means small, poorly fitted or top-dose-only effect; inactive means flat fitted curve, though single readings scatter.
target: Beta-lactamase (Escherichia coli (strain K12)) (UniProt P00811); assay: Promiscuous and Specific Inhibitors of AmpC Beta-Lactamase (assay with detergent); details: purified AmpC, nitrocefin hydrolysis with detergent; series mostly up to 28.7 µM; activity change, negative = inhibition: at the top concentration
Sequence (P00811 whole entry, looked up): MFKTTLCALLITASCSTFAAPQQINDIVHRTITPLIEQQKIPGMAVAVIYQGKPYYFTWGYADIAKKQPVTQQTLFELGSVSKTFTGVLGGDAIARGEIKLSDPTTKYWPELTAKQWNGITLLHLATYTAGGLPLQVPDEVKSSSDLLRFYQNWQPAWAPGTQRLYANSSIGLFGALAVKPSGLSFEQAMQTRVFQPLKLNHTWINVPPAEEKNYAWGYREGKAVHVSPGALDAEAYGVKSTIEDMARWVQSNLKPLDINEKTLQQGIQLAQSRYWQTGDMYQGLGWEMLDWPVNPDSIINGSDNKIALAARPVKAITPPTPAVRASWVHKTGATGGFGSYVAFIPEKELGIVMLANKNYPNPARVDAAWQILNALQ
Description: NIH Molecular Libraries Screening Centers Network [MLSCN]
NIH Chemical Genomics Center [NCGC]
PI Name: Shoichet, Brian K.
This aggregation profiling approach exploits the sensitivity of aggregate formation to detergent. Inhibition of b-lactamase is measured in the presence and absence of 0.01% Triton X-100. This particular assay had the prescence of 0.01% Triton X-100. See Pubchem assay "Promiscuous and Specific Inhibitors of AmpC Beta-Lactamase (assay without detergent)" for related screen. Compounds that inhibit only in the absence of detergent are considered likely promiscuous aggregators.
A screen of 1,030 compounds was performed in Brian Shoichet's lab in 96-well format. AmpC activity was measured by following the absorbance at 480 nm. Nitrocefin is a chromogenic substrate: while nitrocefin is yellow (lmax 390 nm), the product of its hydrolysis is red (lmax 486 nm, 17,000 M-1). AmpC beta lactamase was provided by Brian Shoichet and Brian Feng, UCSF.
NCGC Assay Protocol Summary:
20 mM phosphate buffer, pH 7.0
Triton X-100: No Detergent screen: 0.0001%, Detergent screen: 0.01%.
Buffer in columns 3 and 4 as negative control (no enzyme).
5.3 nM AmpC in columns 1, 2, 5-48. Titration of UCSF compound 9 control (from 10 mM, then 1:2) pin-transferred to column 2. Column 1 is neutral (100% activity).
Six uL of reagents were dispensed to 1536-well Greiner black clear bottom plates. Compounds and controls (23 nL) were transferred via Kalypsys PinTool. The plates were incubated for 15 min at room temperature, and then 2 uL of 800 uM solution of nitrocefin was added to start the reaction. The plates were immediately transferred to and read every 20 seconds for 4 min on ViewLux (Perkin-Elmer) High-throughput CCD imager using 480 nm absorbance protocol. During dispense, reagent bottles were kept submerged into 4 deg C water bath.
Keywords: NIH Roadmap, MLSCN, MLI, MLSMR, qHTS, NCGC, AmpC Beta-Lactamase, Aggregation
On the % scale 0 is the no-effect control and ±100 the full control effect; potency means the concentration at half of the fitted maximal effect.

Structure (SMILES)	activity change, negative = inhibition	Potency
O/N=C1\CC2(Cc3nonc31)OCCO2	-0.261%	–
Cc1ccc(S(=O)(=O)N2CCC(C(=O)N[C@@H](C)C(=O)NCc3ccccc3)CC2)cc1	-0.931%	–
C[C@H]1O[C@@H](CC(=O)O)Cc2c1c(O)c1c(O)cc(-c3cc(=O)c4c(=O)c5c(c(=O)c=4c3=O)C[C@H](CC(=O)O)O[C@@H]5C)c(O)c1c2O	-3.2% [at 5.75 µM]	–
Cc1ccc(N2C(=O)c3oc4ccccc4c(=O)c3C2c2cccnc2)nc1 (stereo not drawn)	12.4%	–
O=C(NCc1ccccn1)c1cc2ccccc2oc1=O	-3.08%	–
COC(=O)c1ccc(S(=O)(=O)c2ccc(C(=O)OC)s2)s1	-1.11%	–
COc1ccc2oc(=O)c(C(=O)O)cc2c1	-3.06%	–
COc1ccc2[nH]cc(CCNc3cc(-c4ccccc4CN(C)C)ncn3)c2c1	9.4%	–
Cc1ccc(-n2nc(-c3ccco3)cc2C(=O)NCc2cccnc2)cc1	-4.9%	–
C=C(C)COc1ccc(-c2n[nH]c(C)c2-c2ccccc2OC)c(O)c1	3.39%	–
Cn1c(=O)c(-c2ccccc2)nc2cnc(N3CCNCC3)nc21	-2.9%	–
O=C(Nc1ccccc1)N(Cc1cccnc1)Cc1ccco1	-3.39%	–
CCON=C1C(C)(C)C(C)(C)C(C)(C)C1(C)C	-1.9% [at 5.75 µM]	–
CCNS(=O)(=O)c1ccc(NC(=O)Nc2cccc(C(F)(F)F)c2)cc1	19.8%	–
Cc1ccc(Oc2ccc(N)cc2)cc1	-6.72%	–
Cc1cccc(N2CCN(C(c3ccccc3)c3nnnn3CC3CCCO3)CC2)c1C (stereo not drawn)	-2.94%	–
CS(=O)(=O)NCc1ccc(C(=O)NCc2ccccc2)cc1	-4.11%	–
N#Cc1ccccc1-c1ccc2ncnc(NCc3cccnc3)c2c1	0.3%	–
O=C(O)CSCNC(=O)CC12CC3CC(CC(C3)C1)C2	-1.26%	–
Cn1nc(-c2ccc(Cl)cc2)c2cc(C(=O)NCc3ccco3)sc21	inactive	–
CCc1nnc(NC(=O)c2ccc(S(=O)(=O)NC3CCCCC3)cc2)s1	10.1%	–
CCOc1c(N2CCCCC2)c(=O)c1=O	10.1%	–
NC(=O)c1ccc(OC[C@H](O)CN2CC=C(c3ccc(F)cc3)CC2)cc1	-3.1%	–
Cc1cccc2cc(CN(Cc3nnnn3Cc3ccccc3)C3CCCC3)c(=O)[nH]c12	30.9%	–

Structure (SMILES)	activity change, negative = inhibition	Potency
c1csc(CN2CCN(Cc3cccs3)C2c2cccs2)c1	inactive	–
C=CCOc1ccc(C2/C(=C(\O)c3c(C)[nH]c(C(=O)OC)c3C)C(=O)C(=O)N2CCN(C)C)cc1 (stereo not drawn)	-1.73%	–
CC(C)(O)[C@H]1[C@H]2OC(=O)[C@@H]1[C@]1(O)C[C@H]3O[C@]34C(=O)O[C@H]2[C@]14C	7.4%	–
O=C(c1cccs1)N1CCCC(c2nc(-c3ccc(F)cc3)no2)C1 (stereo not drawn)	-1.33%	–
CCS(=O)(=O)N1CCCC(C(=O)NCCCN(C)Cc2ccccc2)C1 (stereo not drawn)	-2.63%	–
O=C(Oc1cccnc1)c1cc2ccccc2oc1=O	–	10 µM (active)
O=C(NC12CC3CC(CC(C3)C1)C2)N1CCCC(CO)C1 (stereo not drawn)	-4.1%	–
CCOc1cc(C(=O)N2CCc3cc(OC)c(OC)cc3C2)ccc1OC(F)F	-2.69%	–
O=C(CN(CC1CCCO1)C(=O)CNS(=O)(=O)c1ccccc1)NCc1ccccc1 (stereo not drawn)	1.85%	–
CO[C@@H]1/C=C\O[C@]2(C)Oc3c(C)c(O)c4c(O)c(c(CN(C)C)c(O)c4c3C2=O)NC(=O)/C(C)=C\C=C[C@@H](C)[C@@H](O)[C@H](C)[C@@H](O)[C@H](C)[C@H](OC(C)=O)[C@@H]1C	-4.9% [at 5.75 µM]	–
CCOc1ccc2nc(NCCNS(=O)(=O)c3ccccc3)c(C#N)cc2c1	7.14%	–
CC(C)(C)n1nnnc1C(c1ccc2ncccc2c1)N1CCSCC1 (stereo not drawn)	-3.81%	–
CC(C)(C)NC(=O)C(c1ccncc1)N(C(=O)CNC(=O)c1ccco1)c1ccc2c(c1)OCO2 (stereo not drawn)	-3.56%	–
CC(=O)Oc1ccc(C(=O)Nc2nccs2)cc1	9.77%	–
COc1cccc(-n2c(SCC(=O)NC3CCCCC3)nc3n[nH]c(C)c3c2=N)c1	3.34%	–
O=C1N(Cc2ccc3c(c2)OCO3)c2ccccc2C1(O)c1c[nH]c2ccccc12 (stereo not drawn)	1.62%	–
CCCNC(=O)C1CC(=O)N(c2ccc(OCC(=O)Nc3cccc(C)c3C)cc2)C1 (stereo not drawn)	10.2%	–
O=C(NCC1CCCO1)C(C(=O)c1ccccc1)n1cc(Cl)ccc1=O (stereo not drawn)	7.55%	–
CCOC(=O)c1ccc(N2C(=O)CC(N3CC(C)OC(C)C3)C2=O)cc1 (stereo not drawn)	-3.59%	–
CC1=CC(=O)C2=C(C)C[C@H](O)[C@@H]3[C@@H](OC(=O)[C@H]3C)[C@H]12	0.4%	–
O=C(Nc1ccccc1)N[C@H]1C[C@H](C(=O)O)Nc2cc(Cl)cc(Cl)c21	-2.4%	–
CCOC(=O)CSc1nnc(CNc2nc(-c3ccccc3)cs2)n1C	6.67%	–
CCCn1c(-c2ccc(F)cc2)nc2c(NC3CCN(Cc4ccccc4)C3)nc(C)nc21 (stereo not drawn)	13.7%	–
NC(=S)c1ccc(C(N)=S)o1	-5.48%	–
